Data on 89 sequences can be found in the supplement of paper PMC11417369.

± gives the standard deviation of the averaged measurements. In all, about 25,000 sequences were measured (“ln(normalized median fluorescence intensity)”: median about 8.6, highest 2% from about 10 on). Many of the other results were omitted from the sample, so the highest values are more common in it than they were.

The test relates to PfAP2-EXP AP2 domain (GST-tagged). In words: gcPBM binding intensity (ln(normalized median fluorescence intensity)); higher = stronger DNA binding. A digest of the protocol: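 DNA-binding domains from P. falciparum, fused to GST and produced in E. coli, were put on an Agilent 4 × 180k double-stranded probe array for 1 h in 1× PBS holding 1% milk, 0.2 mg/ml BSA, 0.5% salmon testes DNA and 0.03% Triton X-100. Probes were primer-extended, 36 bp long and drawn from intergenic genomic regions, with negative controls included. After Alexa488 anti-GST antibody detection and a 488 nm scan, binding intensity was set as the highest Masliner-normalised natural-log median intensity across replicate spots of either probe orientation.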
For the sequence “AAAAAAAAAGAAAAATGTACATACATAAATATATAT [XGTACX_site5664]”, the “gcPBM binding intensity (ln)” value worked out at 8.57 ± 0.45.
The result for “ATTCTAATCATATACACACCCATATATATATATATA [CACACA_site1774]” reads 10.3 ± 0.3.
The result for “AAAAAAAACGGACACACACACATACCCATACATACA [CACACA_site5574]” reads 8.78 ± 0.49.
On to “ATATTATCATTTTTTTTAATGGAAAAAAAAAAAAAA [CACACA_negctrl_site1298]”, for which the “gcPBM binding intensity (ln)” value amounted to 8.2 ± 0.61.
The result for “TATTATTATTATTATTTTAAAAGAAATAAAAATATG [XGTACX_negctrl_site119]” reads 8.1 ± 0.39; that for “AAAAAAAGAAATAATAAAAAATATATATATATATAT [GTGCAC_negctrl_site702]”, 10.1 ± 0.44.
Next, “TATGTATATATATATATATATATATATATATATATA [TGCATGCA_negctrl_site491]”: 10.1 ± 0.66; “TATACACATATTTTTACACACATATTTTTTCATATA [CACACA_site7244]”: 8.7 ± 0.38; “AAGTACCATATAGGCACACATATATATATATATATA [CACACA_site3282]”: 10.2 ± 0.34.
The result for “GTAAATACACATATGTGTACATATATATATATATAT [XGTACX_site3696]” reads 10.2 ± 0.35.
In the case of “AATGAAAGGATGCTGTGTACATATATATATATATAT [XGTACX_site7901]”, the “gcPBM binding intensity (ln)” value was 10.2 ± 0.49.
Next, “ATATATATATATATGTGTACATATGTATATATATCT [XGTACX_site2930]”: 10.1 ± 0.4.
Next, “CGCAAAACAATGATACGTACATATATATATATATAT [XGTACX_site5883]”: 10.3 ± 0.33; “GTATAATAAATGATAGCACACATATGTACTTATATA [CACACA_site8188]”: 8.57 ± 0.25.
The result for “GAATATTAAACAAACACACACACATATATATATATA [CACACA_site3382]” reads 10.1 ± 0.32; that for “GTTGTAAAAAGAAAATGTACGTAATAAATATATATA [XGTACX_site3081]”, 8.93 ± 0.38; that for “TAGCTCGTTCGGAGCACACACATATAAATAAATATA [CACACA_site7002]”, 8.38 ± 0.52.
Consider “TAATAATTAATTAATATAATATTTTTTCATAATTAT [XGTACX_negctrl_site602]”, for which the “gcPBM binding intensity (ln)” value stood at 8.22 ± 0.4.
Next, “TTATAAATATTCTTGGGTACTTAAGATGATATGTAA [XGTACX_site5496]”: 8.34 ± 0.39; “TACAGATAAAAGTACACACACACACCGATATATATA [CACACA_site4675]”: 8.86 ± 0.38; “GAATATTCACATACTTGTACATATATATATATATAT [XGTACX_site7302]”: 10.2 ± 0.68.
Next, “AACCATTATTTCTCTACACACATTTATGTCATTTAC [CACACA_site1499]”: 8.86 ± 0.56.
Next, “TTATTTATTTATTGTTGTACACAAAATGATTCTTAA [XGTACX_site6480]”: 8.7 ± 0.2; “TCACATACATTACTTACACACCATATTAAGATATAC [CACACA_site4415]”: 8.68 ± 0.43; “ATATATAATCATCACACATGCAGCCCTGATGAAAAA [TGCATGCA_site687]”: 8.77 ± 0.38.
Regarding “TTTTATCGTTTTTTTTTTTTTTTTTTTTTTTTTTTT [CACACA_negctrl_site1309]”, the “gcPBM binding intensity (ln)” value was 9.06 ± 0.092.
Next, “ATATAAAAAAAATTTAGTACATATATATATATATAT [XGTACX_site8635]”: 10.2 ± 0.48; “TAAAATTTAAGTTATACACACTTAAGTAACATCATC [CACACA_site6395]”: 8.72 ± 0.37; “TATATATATATATATTGTACATATTGTATATATTGT [XGTACX_site3212]”: 9.98 ± 0.21.
Next, “AAAAATATTATAAGCACACATATATATATATATATA [CACACA_site2458]”: 10.3 ± 0.28; “AATAAATAAAGAAGTACACACATATATATATATATA [CACACA_site4314]”: 10.1 ± 0.41; “TAGATACATACACGCACACACATATATAAATAAATA [CACACA_site6157]”: 8.69 ± 0.49.
Next, “TTAAAAGAAAATAGGTGTACACATAATATATACATA [XGTACX_site7697]”: 8.92 ± 0.057.
As to “ATTTGTTACGGACATGCATGCGAATCAGGGTATATA [TGCATGCA_site154]”, the “gcPBM binding intensity (ln)” value was 10.1 ± 0.28.
As for “TATATATATATATGTGCACACATAATAAAAAAAAAA [CACACA_site3830]”, the “gcPBM binding intensity (ln)” value stood at 10.32 ± 0.064.
Next, “AAATGTATATATGTATGTACATATATATATATATAT [XGTACX_site5778]”: 10 ± 0.35.
The result for “CATATACATTGTATATGTACATATATATATATATAT [XGTACX_site3772]” reads 10.1 ± 0.36.
With “TAAATAATATCTATCACACACGCATATATACATATA [CACACA_site2622]”, the “gcPBM binding intensity (ln)” value is 8.32 ± 0.44.
The result for “TTATATAAAACATTAACACACAAAGAAAAAAAATTA [CACACA_site1793]” reads 8.57 ± 0.47.
The result for “CAAGAATAAAAATACAAGCACACATGTATGAAATAT [CACACA_site3214]” reads 8.91 ± 0.42; that for “ATATAAATATAGTGTGCACACACATAATATATATAT [CACACA_site8713]”, 9.38 ± 0.057; that for “TTATATAACACGGGGAGGACACAAGAAATAAAGAGC [XGTACX_site2148]”, 9.13 ± 0.29.
For the sequence “TTTTTTTTTTTTTATTGTACATACTTTTAAATATAT [XGTACX_site4303]”, the “gcPBM binding intensity (ln)” value amounted to 8.55 ± 0.59.
As for “TACATATATTATTGCACACATATAAAATACCCCCAA [CACACA_site3895]”, the “gcPBM binding intensity (ln)” value was 9.55 ± 0.52.
“CAAAATATTTAAAAAAGTACTTAAAATAAATTCAAA [XGTACX_site6866]”: the “gcPBM binding intensity (ln)” value was found to be 8.48 ± 0.38.
Turning to “TTTTTTAAAATAATAGGTACACATAAAAAAAAAAAA [XGTACX_site2517]”, the “gcPBM binding intensity (ln)” value was found to be 8.72 ± 0.67.
The result for “ATTAATTATGTATTTCAACAAAGAAGTGTTATATAT [GTGCAC_negctrl_site215]” reads 8.49 ± 0.35; that for “ATTGAAAATTGTTGCACACATAATAATTAAATATAT [CACACA_site1857]”, 8.37 ± 0.23; that for “TCTCTAACTTTTAATACACACAAATAAATAAATAAA [CACACA_site6245]”, 8.47 ± 0.35.
Next, “TTGTTCATCTTTTTTTTTTTTTTTTTTTTTTAAATC [CACACA_negctrl_site191]”: 8.18 ± 0.62; “TTTTCTACATCTTGTTGTACGAAAAATAAAAAAAAT [XGTACX_site4620]”: 8.72 ± 0.47; “TGTAATAAATAGTACACACACACATATATATATATT [CACACA_site1388]”: 8.73 ± 0.38.
Next, “TATAAAATGTAATCTGAACACACATATTTTTTTAAT [CACACA_site8521]”: 8.11 ± 0.37.
On to “TATATATATATATATACACACACACCCATATATATA [CACACA_site8812]”, for which the “gcPBM binding intensity (ln)” value was determined as 10.3 ± 0.3.
Next, “AATGATAAATAAAAAGCATGCAACAAATAAAAATAA [TGCATGCA_site453]”: 9.84 ± 0.22.
The result for “GTTAGCTCGTTCGGAGCACACACATATATATATATA [CACACA_site8595]” reads 10.1 ± 0.45; that for “TTAATAAAAGCCCATGCACACCTTAGAAAGTTTTAT [CACACA_site8003]”, 8.43 ± 0.45.
Turning to “ATATATCATGAACCTTGTACGTATATATATATATAT [XGTACX_site239]”, the “gcPBM binding intensity (ln)” value was 10.2 ± 0.23.
The result for “TAAATAAAATACAAATGTACATAAATAATAAATATA [XGTACX_site1813]” reads 8.76 ± 0.41; that for “AACATTATAAGACACACACACACATATATAAATATA [CACACA_site6622]”, 8.65 ± 0.58; that for “GTATTTTTAAATGACACACACATATATAAATATGTA [CACACA_site6880]”, 8.38 ± 0.31.
The result for “AAAAAAAAAAAATATACACACACATATATATATATA [CACACA_site9123]” reads 10 ± 0.45; that for “AATAAAAAAAAAATAAATTTAATAATAATAATAAAA [CACACA_negctrl_site569]”, 8.23 ± 0.33.
The result for “TGGGAAAAAATATATGCACACCCCCCAAAAAAAAAA [CACACA_site8696]” reads 11.1 ± 0.35.
With “TAAAAAATAAAATACACACACATATATATATATATA [CACACA_site1323]”, the “gcPBM binding intensity (ln)” value is 10.2 ± 0.64.
Next, “AACAGACAGAAACACACACACATATATATATATATA [CACACA_site3394]”: 10 ± 0.41.
Next, “TTTTTTTTTGGGGGTGCATGCAAGACATATATTTAA [TGCATGCA_site228]”: 10.43 ± 0.028; “TATATATAAAACATATGTACATATATATATATATAT [XGTACX_site419]”: 10.2 ± 0.24.
Next, “AAAACACAAAAAAAATGTACACATATATATATATAT [XGTACX_site8509]”: 10 ± 0.38.
In the case of “ATAGAACTGAATAAATCTATAAATAAATATATATAT [GTGCAC_negctrl_site604]”, the “gcPBM binding intensity (ln)” value came to 9.16 ± 0.23.
Next, “TTTTTTTTTTTTTAAACATGCAAAATATATAATTTT [TGCATGCA_site633]”: 8.46 ± 0.36; “TTAGATATAATATATACACACCAACGAACGAAGAAA [CACACA_site4763]”: 9.12 ± 0.54; “ATAAATAAAACAAAATGTACAAATATTCATATATTC [XGTACX_site1307]”: 8.49 ± 0.32.
For the sequence “CACAGACACGGACACACACACACAAAAAAAAAAAGA [CACACA_site4436]”, the “gcPBM binding intensity (ln)” value is 8.44 ± 0.57.
Next, AATAAAAATAATATAGTGCATAATATAAGGAAAAAA: 9.07 ± 0.071.
Next, “GGATATAACAAACACACACACACATATATATATATT [CACACA_site4141]”: 8.59 ± 0.19.
With TATGTATATTTTTTTGTGCACATATATATATATATA, the “gcPBM binding intensity (ln)” value was 10.2 ± 0.26.
The result for “TATATATAAATATTCAGTACATAGTGCTATTAAGTG [XGTACX_site1979]” reads 8.605 ± 0.064; that for “GTGTTTTTTTTAGATTGTACATATATATATATATAT [XGTACX_site4562]”, 10.3 ± 0.33.
The result for “TATACCTATAGACACACACACATAAATAGATATATA [CACACA_site6748]” reads 8.83 ± 0.51.
For “ATTTCCTTGAATGTTGCATGCTGTATTTTAATTAAA [TGCATGCA_site280]”, the “gcPBM binding intensity (ln)” value is 9.88 ± 0.43.
The result for “TTTTTATTGTTATAGTTATAATATATTATTTGATTA [XGTACX_negctrl_site27]” reads 8.44 ± 0.4.
The result for “TTATTATATTAAAAGAGGACACATTTATTTTTTTTT [XGTACX_site1241]” reads 8.09 ± 0.53; that for “ATATATAGATAATCAAGTACATAACAAGATATAAGA [XGTACX_site2186]”, 8.81 ± 0.47.
On to “TACCATTATTTTAAGTGTACATACTAATTTATATAT [XGTACX_site6548]”, for which the “gcPBM binding intensity (ln)” value is 8.61 ± 0.28.
The result for “ATATATATATATATGTGTACATATATTAAGATATAT [XGTACX_site1065]” reads 10 ± 0.3.
With “TATAATCATAAATACACACACATATATATATATATA [CACACA_site5224]”, the “gcPBM binding intensity (ln)” value stood at 10.2 ± 0.42.
Next, “GCATAAATTATCATAACATAAATATAAAAATATAAT [GTGCAC_negctrl_site55]”: 8.36 ± 0.37; “ATATATATATTTACATGTACACATCTATATATAAAC [XGTACX_site5581]”: 9.445 ± 0.049.
